In PubChem BioAssay:
Activity calls are given as the source filed them.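 Rule for the calls, unless noted: active = visual image review flags a hit and inhibition of aggregation exceeds 20%; inconclusive = visual hit but inhibition at or below 20%; inactive = no hit on visual image review.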

Columns and labels:
[1] = inhibitors of TNFa-induced NFkB p65 translocation, primary screen, imaging, HUVEC, MLSMR starter and 10KST1 sets (AID 438;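 active = inhibition above 20% together with a positive visual image hit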;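 note: compound added about 3h40 before a 20 min TNFalpha stimulation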;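 for inhibition: signal is the nuclear over cytoplasmic p65 intensity ratio per well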); details: HUVEC TNFa-induced p65 nuclear translocation; cell count: measured here: nuclei count (cytotoxicity indicator), at 2.08 µM; inhibition: at 2 µM, stronger effect = higher value, 0% TNFa-plus-vehicle, 100% no-TNFa wells
[2] = reduction of polyQ htt aggregates in cells – imaging, exon1htt(103Q)mCFP cells, high-content imaging, primary screen (AID 483); details: exon1htt(103Q)mCFP cell line, aggregate imaging, at 2 µM; inhibition of aggregation: stronger effect = higher value; nuclei count: measured here: cell count, toxicity;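 note: compound exposure lasted 3 days before fixation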;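 for nuclei count: percent of the per-plate median nuclei count of sample wells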
[3] = endothelial E-selectin expression blockers – imaging, HUVEC, immunofluorescence, MLSMR starter and 10KST1 sets, primary screen (AID 487;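 active = visually confirmed hit in the image check and inhibition above 20%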;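 for inhibition: signal is fraction of cell area covered by stained E-selectin grains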;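 for nuclei count: 100% = median nuclei count of all wells on the same plate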); details: HUVEC TNFalpha-induced E-selectin immunofluorescence imaging, at 2 µM; inhibition: stronger effect = higher value; nuclei count: measured here: cell number, toxicity
[4] = target: Voltage-gated potassium channel subunit beta-2 (Rattus norvegicus) (UniProt P62483); assay: inhibitors of rat Kvbeta2 reductase activity – biochemical, NADPH fluorescence, primary screen (AID 622;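 active = fluorescence slope higher than the sample average by over 3 SD, cut at about -0.22 in these data, passing the limit was not always enough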;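 note: slope of raw intensity against log time taken from 70 to 1610 s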); details: recombinant KvBeta, 4-cyanobenzaldehyde reduction, at 10 µM, stronger effect = higher value
[5] = target: Voltage-gated potassium channel subunit beta-2 (Rattus norvegicus) (UniProt P62483); assay: enhancers of rat Kvbeta2 NADPH turnover – biochemical, NADPH fluorescence, primary screen (AID 623;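 active = NADPH fluorescence slope more negative than the mean of all samples by about 3 SD, 99.7% confidence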;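 note: fluorescence intensity change per second fitted from 20 to 320 s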); details: Recombinant KvBeta, NADPH fluorescence decrease slope, 10 min; at 10 µM; stronger effect = lower value
[6] = target: Alpha-2C adrenergic receptor (Homo sapiens) (UniProt P18825); assay: compounds altering alpha2C-coupled GIRK flux – cell-based, HEK293 alpha2C/GIRK1/2, thallium flux, primary screen (AID 624;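 active = fluorescence slope after compound addition differing from the mean of all screened samples at 99.7% confidence, in either direction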;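 note: slope of fluorescence ratio to pre-addition baseline per second over 15 to 24 s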); details: thallium flux BTC fluorescence, at 10 µM, actives lie on both sides
[7] = blockers of RIG-like receptor reporter activation – cell-based, Sendai virus stimulus, luciferase, 10K MLSCN set, TLR/RLR signaling modifier project, primary screen (AID 602276;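 active = inhibition at or above 50% at 10 µM; inactive = inhibition below 50%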;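 note: firefly luciferase from ISG56 promoter only with Renilla not read in this screen; 0% = Sendai virus plus DMSO and 100% = medium plus DMSO without virus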); details: HEK293 RL24 IRF3 luciferase reporter, at 10 µM, stronger effect = higher value
[8] = TLR3 IRF3 reporter activation blockers – cell-based, poly I:C stimulus, luciferase, 10K MLSCN set, primary screen (AID 602277;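 active = inhibition of the reporter signal at or above 50%; inactive = inhibition below 50%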); details: HEK293-TLR3 RL24 IRF3 luciferase reporter, at 10 µM, stronger effect = higher value

Sequence of Alpha-2C adrenergic receptor (Homo sapiens) (P18825 whole entry, looked up): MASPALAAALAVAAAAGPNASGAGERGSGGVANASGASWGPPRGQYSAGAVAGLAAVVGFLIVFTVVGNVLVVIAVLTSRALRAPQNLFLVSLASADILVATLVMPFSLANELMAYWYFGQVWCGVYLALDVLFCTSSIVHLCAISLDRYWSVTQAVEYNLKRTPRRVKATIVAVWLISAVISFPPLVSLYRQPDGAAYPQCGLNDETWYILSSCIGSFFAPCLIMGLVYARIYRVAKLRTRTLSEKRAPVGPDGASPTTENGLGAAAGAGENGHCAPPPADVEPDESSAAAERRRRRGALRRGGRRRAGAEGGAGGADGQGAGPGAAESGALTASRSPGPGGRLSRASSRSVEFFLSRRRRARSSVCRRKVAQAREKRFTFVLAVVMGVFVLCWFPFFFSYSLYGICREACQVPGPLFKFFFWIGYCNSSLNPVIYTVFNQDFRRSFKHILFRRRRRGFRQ
Sequence of Voltage-gated potassium channel subunit beta-2 (Rattus norvegicus) (P62483 whole entry, looked up): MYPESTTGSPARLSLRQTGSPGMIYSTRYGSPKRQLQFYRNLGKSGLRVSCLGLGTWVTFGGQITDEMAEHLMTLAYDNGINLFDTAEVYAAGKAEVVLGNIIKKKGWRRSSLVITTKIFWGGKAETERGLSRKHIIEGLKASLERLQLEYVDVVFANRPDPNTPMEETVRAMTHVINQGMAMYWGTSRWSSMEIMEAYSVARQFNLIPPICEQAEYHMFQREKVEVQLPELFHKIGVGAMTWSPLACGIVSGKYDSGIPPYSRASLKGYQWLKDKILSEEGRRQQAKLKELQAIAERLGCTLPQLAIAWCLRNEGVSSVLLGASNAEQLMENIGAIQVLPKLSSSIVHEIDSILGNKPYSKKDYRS

SMILES	cell count [1]	inhibition [1]	inhibition of aggregation [2]	nuclei count [2]	inhibition [3]	nuclei count [3]	fluorescence slope [4]	NADPH fluorescence slope [5]	slope [6]	inhibition [7]	inhibition [8]
Cc1cc(C)nc(Sc2ccc3nnc(C(F)(F)C(F)(F)C(F)(F)F)n3n2)n1	564	-21.1% (inactive)	-9.9% (inactive)	115%	4.1% (inactive)	99.7%	-0.495 (inactive)	-3.3e-05 (inactive)	0.00541 (inactive)	-0.722% (inactive)	24.8% (inactive)
O=C(COC(=O)CSc1nnc(-c2ccc(Cl)cc2)o1)NCc1ccc2c(c1)OCO2	517	-2.4% (inactive)	4.7% (inactive)	123%	9.2% (inactive)	107%	-0.587 (inactive)	-3.7e-05 (inactive)	0.00607 (inactive)	8.92% (inactive)	17.2% (inactive)
O=C(NCc1ccccn1)C(C(=O)c1ccc(F)cc1)n1ccccc1=O (stereo not given)	531	-1.5% (inactive)	3.1% (inactive)	70.7%	-117% (inactive)	219%	-0.472 (inactive)	-3.8e-05 (inactive)	0.0066 (inactive)	-10.6% (inactive)	3.51% (inactive)
CC1/C(=N/O)C(CN(C)C)C2CC1C2(C)C (stereo not given)	347	-2.5% (inactive)	7.8% (inactive)	30.1%	13.2% (inactive)	101%	-0.592 (inactive)	1.8e-05 (inactive)	0.0062 (inactive)	3% (inactive)	11.5% (inactive)
Cc1oc(-c2ccccc2F)nc1CS(=O)(=O)CC(=O)NCc1ccco1	753	-1.1% (inactive)	4.5% (inactive)	102%	-29.4% (inactive)	107%	-0.539 (inactive)	-1.9e-05 (inactive)	0.00692 (inactive)	0.0639% (inactive)	22.5% (inactive)
c1ccc(-n2ncc3c(NCc4cccs4)ncnc32)cc1	338	-5.7% (inactive)	-6% (inactive)	94.4%	-3.7% (inactive)	118%	-0.415 (inactive)	-4.2e-05 (inactive)	0.00561 (inactive)	-19.7% (inactive)	-78.7% (inactive)
O=C(C1CCN(c2nnnn2-c2ccccc2)CC1)N1CCN(c2ccccc2)CC1	618	-33.7% (inactive)	-1.1% (inactive)	98.3%	-35.9% (inactive)	112%	-0.602 (inactive)	-5.4e-05 (inactive)	0.00667 (inactive)	8.57% (inactive)	22.4% (inactive)
COc1ccc(OC)c(S(=O)(=O)N2CCC(C(=O)NCc3ccccc3OC)CC2)c1	782	-2.1% (inactive)	-13.8% (inactive)	107%	-74.6% (inactive)	133%	-0.517 (inactive)	-1.4e-05 (inactive)	0.00487 (inactive)	4.82% (inactive)	13.9% (inactive)
CCOc1cc2[nH]c(=O)n(CCC(=O)NCCc3ccc(OC)c(OC)c3)c(=O)c2cc1OCC	313	-2.1% (inactive)	-0.3% (inactive)	103%	-19.2% (inactive)	122%	-0.514 (inactive)	2.8e-05 (inactive)	0.00653 (inactive)	8.69% (inactive)	16.7% (inactive)
CC(C)C(c1nnnn1C1CCCC1)N1CCCc2ccccc21 (stereo not given)	706	-6.9% (inactive)	5.4% (inactive)	95.4%	-47.1% (inactive)	107%	-0.423 (inactive)	-7.3e-05 (inactive)	0.00444 (inactive)	-17.8% (inactive)	-6.74% (inactive)
CC(=O)C1=C(C)NC(C)=C(C(C)=O)C1c1cccs1	466	3.5% (inactive)	-5.6% (inactive)	103%	28.1% (inactive)	108%	-0.369 (inactive)	2.7e-05 (inactive)	0.00356 (inactive)	1.28% (inactive)	39.4% (inactive)
CC(C)(C)Nc1nc(NC(C)(C)C)nc(-n2ccnc2)n1	194	-0.8% (inactive)	-0.1% (inactive)	81.5%	2.8% (inactive)	91.6%	-0.443 (inactive)	1.8e-05 (inactive)	0.00537 (inactive)	14.6% (inactive)	29% (inactive)
CCCOC(=O)CSc1nc(N)c(C#N)c(CC)c1C#N	377	3.3% (inactive)	18% (inactive)	97.7%	-97.1% (inactive)	113%	-0.532 (inactive)	-2.3e-05 (inactive)	0.00456 (inactive)	-7.11% (inactive)	-13.9% (inactive)
COc1ccc(-c2nn3c(-c4cccc(C)c4)nnc3s2)cc1OC	525	10.3% (inactive)	-9.4% (inactive)	100%	-9.3% (inactive)	114%	-0.419 (inactive)	1.9e-05 (inactive)	0.00514 (inactive)	-18.2% (inactive)	-17.1% (inactive)
CCOc1cc(C(=O)Nc2c3c(nn2C(C)(C)C)CS(=O)C3)cc(OCC)c1OCC (stereo not given)	525	-16.3% (inactive)	-15.3% (inactive)	109%	16.3% (inactive)	122%	-0.545 (inactive)	2.6e-05 (inactive)	0.00616 (inactive)	6.91% (inactive)	3.04% (inactive)
CCCNS(=O)(=O)c1ccc(OCC(=O)NCc2ccco2)cc1	603	11.7% (inactive)	-6% (inactive)	110%	-76.7% (inactive)	126%	-0.478 (inactive)	8.5e-05 (inactive)	0.00584 (inactive)	-6.02% (inactive)	-17.4% (inactive)
CCOC(=O)C1CCN(C(=O)C2(NC(=O)Nc3ccccc3Cl)CCCCC2)CC1	568	-4.9% (inactive)	-41.9% (inactive)	107%	-54.8% (inactive)	105%	-0.626 (inactive)	5.4e-06 (inactive)	0.0059 (inactive)	15% (inactive)	20.6% (inactive)
CCOC(=O)N1CCN(C(=O)c2ccc(CS(=O)(=O)c3c(Cl)cccc3Cl)o2)CC1	512	-5% (inactive)	2.1% (inactive)	102%	-97.8% (inactive)	116%	-0.419 (inactive)	-6.8e-05 (inactive)	0.00631 (inactive)	-2.6% (inactive)	21.2% (inactive)
COc1ccc(C(=O)Nn2c(C3CCC3)nc3ccccc3c2=O)c(OC)c1	657	-10.2% (inactive)	-14% (inactive)	111%	14.7% (inactive)	129%	-0.585 (inactive)	-7.6e-07 (inactive)	0.00893 (inactive)	-0.704% (inactive)	5.08% (inactive)
CN(C)S(=O)(=O)NC(c1ccccc1)c1ccccc1	671	5.8% (inactive)	3.3% (inactive)	102%	14.6% (inactive)	99.9%	-0.413 (inactive)	-3.1e-05 (inactive)	0.00605 (inactive)	20.5% (inactive)	21.8% (inactive)
CCOC(=O)c1cc(-c2ccc(N)cc2)sc1N	588	14.8% (inactive)	24% (inactive)	90.5%	26.4% (inactive)	100%	-0.433 (inactive)	-7.7e-05 (inactive)	0.00189 (inactive)	-50.5% (inactive)	-117% (inactive)
Cc1cc(-n2c(C)cc(C(=O)CSc3nnnn3-c3ccc(Cl)cc3)c2C)no1	415	4.2% (inactive)	2.2% (inactive)	94%	-55.8% (inactive)	109%	-0.403 (inactive)	-3.2e-05 (inactive)	0.00589 (inactive)	9.68% (inactive)	13.2% (inactive)
Cc1ccc(Cn2nnnc2CN2CCC(O)(c3ccccc3F)CC2)cc1	784	0.2% (inactive)	12.3% (inactive)	96.1%	-57% (inactive)	122%	-0.498 (inactive)	-5.4e-05 (inactive)	0.00492 (inactive)	20.8% (inactive)	16.6% (inactive)
CCOc1ccc(OCc2cccc(C(=O)N3CCOCC3)c2)cc1	383	3.1% (inactive)	-7.6% (inactive)	101%	-148% (inactive)	117%	-0.407 (inactive)	-6.4e-05 (inactive)	0.00492 (inactive)	-39.6% (inactive)	-97.2% (inactive)
c1ccc(-c2nnc(-c3ccco3)n2-c2ccccc2)cc1	383	4.1% (inactive)	8.4% (inactive)	102%	-75.9% (inactive)	126%	-0.47 (inactive)	-2.4e-05 (inactive)	0.00639 (inactive)	15.2% (inactive)	20.5% (inactive)
